Screens deposited in PubChem BioAssay by National Center for Advancing Translational Sciences (NCATS).
FLuc counter: qHTS profiling assay for firefly luciferase inhibitor/activator using purifed enzyme and Km concentrations of substrates (counterscreen for miR-21 project); purified FLuc, Km substrates, luminescence inhibition; 6.9% of 360,000 active; Potency, µM (doses to about 57.5 µM), for inactives: at the top dose activity change, negative = inhibition, most hits filed as inhibitors;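 also: plate controls were vehicle for no effect and reference inhibitor for full effect; nearly all actives have a fitted effect of over 55% in size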
Target sequence (P08659 whole entry, looked up): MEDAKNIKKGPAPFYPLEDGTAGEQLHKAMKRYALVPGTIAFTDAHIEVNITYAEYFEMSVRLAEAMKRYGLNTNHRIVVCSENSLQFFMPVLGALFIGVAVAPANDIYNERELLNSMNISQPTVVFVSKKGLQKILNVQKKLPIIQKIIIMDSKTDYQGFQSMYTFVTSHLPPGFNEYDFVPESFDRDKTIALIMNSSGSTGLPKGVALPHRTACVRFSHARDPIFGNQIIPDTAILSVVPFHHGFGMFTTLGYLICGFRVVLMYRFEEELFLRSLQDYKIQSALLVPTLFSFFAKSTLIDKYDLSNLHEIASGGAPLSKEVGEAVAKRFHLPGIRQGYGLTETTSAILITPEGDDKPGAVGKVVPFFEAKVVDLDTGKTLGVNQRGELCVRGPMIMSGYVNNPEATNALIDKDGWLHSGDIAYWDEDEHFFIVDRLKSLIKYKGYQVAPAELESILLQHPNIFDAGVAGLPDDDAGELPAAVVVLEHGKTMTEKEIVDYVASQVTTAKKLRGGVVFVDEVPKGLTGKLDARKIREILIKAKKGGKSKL
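Purified P. pyralis luciferase (10nM final) with 10uM D-luciferin and 10uM ATP (Km levels) in 50mM Tris acetate pH 7.5, 10mM Mg acetate, 0.01% Tween-20, 0.05% BSA; qHTS 6-point titration, ~60 µM downward; luminescence read.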
Rab9 promoter act: qHTS Assay for Rab9 Promoter Activators; AID 485297, 2010; 2.8% of 320,000 active; Huh7 Rab9 promoter-luciferase reporter, luminescence, 24 h; Potency, µM (doses to about 9.22 µM), for the others: top-dose activation, negative = inhibition, hits mostly activators; also: % of control where 0% means no effect; nearly all actives have a fitted effect of over 60% in size
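Measured in stably transfected Huh7 cells bearing a Rab9 promoter–luciferase construct: 24 h compound treatment at 37 °C, followed by luminescence detection.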
ELG1 genotox: qHTS screen for small molecules that induce genotoxicity in human embryonic kidney (HEK293T) cells expressing luciferase-tagged ELG1 | HEK293T ELG1-luciferase reporter, luminescence, 16 h | Potency, µM (highest dose often 46 µM), for the others: at the highest dose activity change, positive = activation, usual class: activators | AID 504466, 2011 | 1.3% of 330,000 active; also: % of control where 0% means no effect; nearly all actives have a fitted effect of over 60% in size
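Screening used a luciferase reporter fused to human ELG1 in HEK293T cells. Luminescence was read on a CCD plate imager after 16 hr exposure and 30 min ONE-Glo incubation.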
SMN2 splice up: qHTS Assay for Enhancers of SMN2 Splice Variant Expression; Potency, µM (top dose mostly 46.1 µM), for the others: top-dose activity change, positive = activation, actives largely listed as activators; 2.8% of 210,000 active; HEK293 SMN2-luciferase splicing reporter, luminescence, 30-36 h; also: % of control where 0% means no effect; nearly all actives have a fitted effect of over 55% in size
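HEK293 cells carry an SMN2 […]–luciferase reporter in which exon 7 inclusion puts luciferase in frame. Cells were plated 10-12 h before compound addition, then incubated 30-36 h at 37C. ONE-Glo luminescence was read; sodium butyrate at 4.5 mM final served as control.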
NPC1 prom act: qHTS Assay for NPC1 Promoter Activators; Huh7 NPC1 promoter luciferase reporter, 24 h; Potency, µM (highest dose often 9.22 µM), without a hit: at the highest dose activation, most hits filed as activators; 2.4% of 320,000 active; also: % of control where 0% means no effect; nearly all actives have a fitted effect of over 60% in size
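Cells: Huh7 expressing luciferase under the NPC1 promoter, 1500/well. Seeded 2 h, compound added, incubated 24 h at 37 °C. Luciferase reagent, 10 min ambient, then luminescence.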
Active calls of the source: *; [ ] = remark or other dose. Most compounds without a hit are left out; they make up all but 7.4% or so of the library. Calls follow the shape of the dose curve; as a rule, active = well fitted curve in the direction sought with a large enough effect; inconclusive = small, poorly fitted or top-dose-only effect, or another doubt; inactive = no such curve, though single readings can be large; an effect the other way counts as inactive or inconclusive. Potency is read from the fitted curve at half-maximal effect.

`Cc1ccc2oc(-c3ccccc3)c(C(=O)O)c(=O)c2c1` gave FLuc counter 21.3µM*, Rab9 promoter act inconclusive, ELG1 genotox inconclusive, SMN2 splice up inconclusive and NPC1 prom act 3.55µM*.
CC(=S)/C=C1\Sc2ccccc2N1C was read as FLuc counter -15.2%, Rab9 promoter act -7.3%, ELG1 genotox -1.4%, SMN2 splice up -20.7% and NPC1 prom act -1.7%.
S=C(Nc1ccc(Br)cc1)NC1CCCCC1 was read as FLuc counter 10.7µM*, Rab9 promoter act 20.9%, ELG1 genotox 7.4%, SMN2 splice up 12.6µM* and NPC1 prom act 23.0%.
Cc1ccc(NC(=O)CCC(=O)c2cccs2)cc1F was read as FLuc counter 8.49µM*, Rab9 promoter act inconclusive, ELG1 genotox 17.9% and NPC1 prom act 19.8%.
CCN1CCC(O)([C@H](C(=O)O)c2ccccc2)CC1 was read as SMN2 splice up -5.8%[9.22 µM].
`O=C(Nc1ccc2c(c1)CCC2)Nc1ccccc1Cl` gave FLuc counter 1.51µM*, Rab9 promoter act 1.78µM*, ELG1 genotox 2.31µM* and NPC1 prom act 1.41µM*.
CS(=O)(=O)N1CCC(Oc2ccccc2C(=O)NC(C2CC2)C2CC2)CC1 was read as FLuc counter -12.9%, Rab9 promoter act 0.8%, ELG1 genotox 0.6% and NPC1 prom act -1.6%.
For C/C(=N\Nc1nccnc1Cl)c1ccc(F)cc1 the results were FLuc counter 23.9µM*, Rab9 promoter act inconclusive, ELG1 genotox inconclusive and NPC1 prom act inconclusive.
Screening CCN1CCN(c2ccc(N=Cc3ccc(O)cc3O)cc2)CC1 returned FLuc counter 16.9µM*, Rab9 promoter act -5.1%, ELG1 genotox -0.4%, SMN2 splice up -9.0% and NPC1 prom act 1.2%.
For Cc1ccc(-c2nc(Nc3ccc(O)cc3)c3ccccc3n2)cc1 the results were FLuc counter 23.9µM*, Rab9 promoter act 16.0%, ELG1 genotox 9.1% and NPC1 prom act 14.9%.
For CCOC(=O)C1=C(COC(=O)C(CC)Oc2ccccc2)NC(=O)NC1C (stereo not drawn) the results were FLuc counter 7.9%, Rab9 promoter act 0.6%, ELG1 genotox 0.9% and NPC1 prom act 2.2%.
For NC(=O)C1CC(=O)N(c2ccc(OCc3ccc(F)cc3)cc2)C1 (stereo not drawn) the results were FLuc counter inconclusive, Rab9 promoter act inconclusive, ELG1 genotox 18.3µM* and NPC1 prom act 2.51µM*.
Cc1ccc(C(=O)N/N=C\c2cc3c(cc2Br)OCO3)cn1 was read as FLuc counter 1.8%, Rab9 promoter act -5.9%, ELG1 genotox inconclusive and NPC1 prom act -6.7%.
`Cn1nc(OCC(=O)O)cc1C(F)(F)F` gave FLuc counter 6.3%, Rab9 promoter act 2.0%, ELG1 genotox 2.7% and NPC1 prom act 0.6%.
For Cn1nnc(NC(=S)NC(=O)c2cc(Cl)ccc2Cl)n1 the results were FLuc counter -1.5%, Rab9 promoter act -0.3%, ELG1 genotox 0.1% and NPC1 prom act -18.3%.
`COc1ccc(CNC(=O)C2CCN(S(=O)(=O)c3cccc4nonc34)CC2)cc1` gave FLuc counter 0.1%, Rab9 promoter act 9.8%, ELG1 genotox -2.3% and NPC1 prom act -0.8%.
Screening Cc1cccc(C(=O)Nc2ccccc2C(=O)OCC(=O)Nc2ccc(C#N)cc2)c1 returned FLuc counter inconclusive, Rab9 promoter act 12.8%, ELG1 genotox inconclusive, SMN2 splice up 15.8µM* and NPC1 prom act 11.0%.
Screening CCOC(=O)Cc1csc(NC(=O)c2csc3c2CCCC3)n1 returned FLuc counter 4.78µM*, Rab9 promoter act -6.1%, ELG1 genotox -4.7%, SMN2 splice up -35.5% and NPC1 prom act -2.0%.
Screening O=C(O)CCSc1nnc(-c2ccc(Cl)cc2Cl)o1 returned FLuc counter 0.849µM* and SMN2 splice up -30.2%.
`Cc1nc(SCC(=O)Nc2ccc(OCc3ccccc3)cc2)n[nH]1` gave FLuc counter 12µM*, Rab9 promoter act inconclusive, ELG1 genotox 15.1% and NPC1 prom act 27.4%.
COc1ccc(CCNC(=O)CSc2nc3nc(C)c(Cc4ccc(C)cc4)c(C)n3n2)cc1OC was read as FLuc counter -4.0%.
For CCOc1ccc2nc(N3CCCC(C(=O)NCCCN4CCCCC4)C3)sc2c1 (stereo not drawn) the results were FLuc counter inconclusive, Rab9 promoter act inconclusive, ELG1 genotox inconclusive and NPC1 prom act 27.1%.
Screening CCN(CC)CCNC(=O)c1ccc(NC(=O)c2cn(-c3ccccc3)nc2-c2cccs2)cc1 returned FLuc counter 8.49µM*, Rab9 promoter act -2.1%, ELG1 genotox -11.5%, SMN2 splice up -113.1% and NPC1 prom act 0.6%.
For CC1CCN(C(=O)c2cc(-c3ccc(Cl)c(Cl)c3)on2)CC1 the results were FLuc counter inconclusive, Rab9 promoter act 23.9%, ELG1 genotox 15.3%, SMN2 splice up inconclusive and NPC1 prom act 11.3%.
For CN(C)S(=O)(=O)c1ccc(C(=O)NCCOc2ccccc2)cc1 the results were FLuc counter 13.5µM*, Rab9 promoter act 2.82µM*, ELG1 genotox inconclusive, SMN2 splice up 11.2µM* and NPC1 prom act 3.98µM*.
Screening COc1cccc(OC)c1C(=O)NC(=S)Nc1ccc2c(c1)OCCO2 returned FLuc counter 21.3µM*, Rab9 promoter act 1.1%, ELG1 genotox inconclusive, SMN2 splice up -5.1% and NPC1 prom act -3.7%.
Cc1cc(C)nc(NC(=O)COc2ccc(Cl)cc2)c1 was read as SMN2 splice up -4.6%[9.22 µM].
N#CC1=C(N)N2C(=C(C#N)C1c1ccccc1)Sc1ccccc12 (stereo not drawn) was read as FLuc counter -4.6%, Rab9 promoter act 5.0%, ELG1 genotox 8.6%, SMN2 splice up inconclusive and NPC1 prom act 4.6%.
CC(C)CSc1nnc2c3ccccc3n(C)c2n1 was read as FLuc counter 10.7µM*, Rab9 promoter act 5.9%, ELG1 genotox inconclusive and NPC1 prom act 18.3%.
COc1ccc(C(=O)/C=C/c2ccc(OC)c(COc3ccccc3F)c2)cc1 was read as FLuc counter inconclusive, Rab9 promoter act -2.1%, ELG1 genotox -1.1%, SMN2 splice up -45.7% and NPC1 prom act -0.5%.
For O=C(O)c1ccc(/C=N/O)cc1 the results were FLuc counter 0.3%, Rab9 promoter act -0.6%, ELG1 genotox 0.7% and NPC1 prom act -4.5%.
Screening Cc1ccc2nc(NC(=O)c3ccccc3F)sc2c1 returned FLuc counter 0.477µM*, Rab9 promoter act inconclusive, ELG1 genotox 0.651µM* and NPC1 prom act 0.316µM*.
Screening O=C(CSc1cc(Cl)ccc1Cl)NC1CCCC1 returned FLuc counter 3.4%, Rab9 promoter act -0.7%, ELG1 genotox 0.1% and NPC1 prom act 0.9%.
